GPR151 activ = activates the human receptor GPR151 | PathHunter beta-arrestin GPR151 cells, luminescence | activation, % at 11.2 µM | 650,000 compounds, 1% hits | AID 1508602; in the data active means activation above about 4.9%;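 further: 0% = median of compound wells and 100% = cells with positive control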
TEAD-YAP inh = TEAD-YAP interaction inhibition; HEK-TIYL cells, TEAD-Gal4/YAP UAS-luciferase luminescence; inhibition, % at 9.12 µM; 640,000 compounds, 1.4% hits; in the data active means inhibition above about 32%;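 further: 0% = median of test compound wells and 100% = reference inhibitor wells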
MITF primary = blocks human microphthalmia-associated transcription factor; O75030; AlphaScreen MITF homodimerization, bead proximity signal; inhibition, % at 2.6 µM; 650,000 compounds, 0.91% hits; AID 1259374; in the data active means inhibition above about 50%;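 further: 0% = vehicle wells with protein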
Target sequence (O75030 whole entry, looked up): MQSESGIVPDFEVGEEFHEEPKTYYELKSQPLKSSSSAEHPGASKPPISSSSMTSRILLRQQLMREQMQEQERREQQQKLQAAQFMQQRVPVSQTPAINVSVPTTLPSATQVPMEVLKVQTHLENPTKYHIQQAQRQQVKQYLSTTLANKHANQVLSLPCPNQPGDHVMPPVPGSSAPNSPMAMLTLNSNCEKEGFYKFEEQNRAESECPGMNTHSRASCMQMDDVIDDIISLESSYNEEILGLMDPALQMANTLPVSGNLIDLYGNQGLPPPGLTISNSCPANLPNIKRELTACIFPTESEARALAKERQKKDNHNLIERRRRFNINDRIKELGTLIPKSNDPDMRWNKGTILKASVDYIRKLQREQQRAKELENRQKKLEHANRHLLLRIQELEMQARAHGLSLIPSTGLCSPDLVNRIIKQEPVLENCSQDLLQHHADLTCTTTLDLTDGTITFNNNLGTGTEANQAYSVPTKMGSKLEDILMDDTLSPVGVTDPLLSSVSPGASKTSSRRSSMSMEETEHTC
FBW7 act = activators of human E3 ligase FBW7. Q969H0. AlphaScreen FBW7–phospho-cyclin E peptide binding, activator screen. normalized activity (activation), % at 26.1 µM. 650,000 compounds, 0.13% hits; in the data active means normalized activity above about 1.9%;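 further: purified mutant Fbw7 with reduced substrate affinity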
GPR151 confirm = human GPR151 activation, confirmation screen; shares compounds with GPR151 activ; GPR151 PathHunter beta-arrestin cells, luminescence, 90 min; % of EA-reagent control over plate median; activation, % at 11.2 µM; 6,700 tested, under 10 active;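 active means mean percent activation across replicates above the confirmation screen cutoff of 4.91%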
GPR119 counter = activates human GPR119 in a GPR151 counter-screen. shares compounds with GPR151 activ. GPR119 PathHunter beta-arrestin cells, luminescence, 90 min; 0 = compound-well median, 100 = enzyme-acceptor control. activation, % at 11.2 µM. 6,700 compounds, 0.3% hits. AID 1508611;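 active means mean percent activation in the counterscreen above 29.09%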;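 further: counterscreen on off-target GPR119 to flag nonselective hits from the GPR151 activator screen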
Numbers without * were called inactive; · = no result given. In the library only some 3.4% were active in any assay of this set; here they are far more common.

SMILES | GPR151 activ | TEAD-YAP inh | MITF primary | FBW7 act | GPR151 confirm | GPR119 counter
COc1ccc(-c2nc(NC(C)=O)sc2C)cc1OC | 6.0* | 12 | 12 | 0 | -1 | -8
CCCSc1nc2c(c(=O)[nH]c(=O)n2C)n1CC(O)Oc1cccc2ccccc12 (centres undefined) | 6.2* | 10 | 11 | 0 | 0 | -8
COc1cccc(CC(=O)N2CCc3nc(-c4ccccc4)c4c(c3C2)CO[C@@H](C)C4)c1 | 6.8* | · | 2 | 0 | 0 | -5
Cc1ccc(C(=O)Nc2ccc(F)c([N+](=O)[O-])c2)cc1 | 0 | -25 | -3 | 0 | · | ·
OC1CCC(Nc2ccc3ncc(-c4ccc5ccccc5c4)n3n2)CC1 (centres undefined) | 1 | 0 | -15 | 0 | · | ·
O=C1c2ccc([N+](=O)[O-])cc2C(=O)N1c1ccc(Cl)c(Cl)c1 | 6.9* | 9 | 7 | 0 | 1 | 7
NS(=O)(=O)c1ccc(N/C=C2/CCCCC2=O)cc1 | 2 | 2 | 6 | 0 | · | ·
C=CCN1C(=O)c2oc3ccccc3c(=O)c2C1c1ccccc1 (centres undefined) | 6.4* | -8 | -8 | 0 | 0 | -2
COc1cccc(N2CC(C(=O)NCCc3ccsc3)CC2=O)c1 (centres undefined) | 5.5* | 7 | 1 | 0 | -1 | -14
COCCNC(=O)c1cccc(OC2CCN(C(C)CSC)CC2)c1 (centres undefined) | 7.0* | 4 | -2 | 0 | 0 | 10
O=C1CC(C(=O)N2CCOc3ccc(CN4CCOCC4)cc3C2)c2ccccc21 (centres undefined) | 0 | 7 | 19 | 0 | · | ·
Cc1ccc(S(=O)(=O)NCc2ccc(C(=O)NCC3CCCO3)cc2)cc1 (centres undefined) | -3 | -3 | -3 | 0 | · | ·
O=C(CCC(=O)Nc1ccccc1Cl)NNC(=O)c1ccccc1[N+](=O)[O-] | 7.5* | -3 | 0 | 0 | 0 | -3
O=C(NCCc1nc(-c2ccncc2)n[nH]1)C1(c2ccccc2)CCCC1 | 5.9* | 5 | 4 | 0 | 0 | 6
O=C(NC1CCCCC1)c1ccc(F)c(F)c1 | 5.8* | 8 | -10 | 0 | 0 | -18
CCc1[nH]n2c(=O)c(Cl)c(C)nc2c1-c1cccs1 | 7.3* | 8 | 2 | 0 | 0 | 7
Fc1cccc(-c2nn3c(C4COc5ccccc5O4)nnc3s2)c1 (centres undefined) | 0 | 3 | -6 | 0 | · | ·
NC(=O)c1ccc2nc(N3CCN(c4ccccn4)CC3)sc2c1 | 8.1* | -49 | -6 | 0 | 0 | -2
COC(=O)c1ccc(C)c(NS(=O)(=O)c2ccc(C)c([N+](=O)[O-])c2)c1 | 0 | 11 | 10 | 0 | · | ·
O=C(CSc1nnc(-c2ccccc2)o1)c1ccc2c(c1)OCCO2 | -1 | -6 | -9 | 0 | · | ·
COC(=O)c1ccc(/C=C2/C(=O)NN(c3ccc(C)c(C)c3)C2=O)cc1 | 5.2* | -1 | 13 | 0 | 0 | 0
COC(=O)CCC(=O)Nc1ccccc1NC(=O)CCC(=O)OC | 5.0* | 0 | 5 | 0 | 0 | 10
Cc1ccnc(NC(=O)C2CC=CCC2C(=O)O)c1 (centres undefined) | 6.3* | -5 | 14 | 0 | 0 | -4
C=CCn1c(=O)c2c(nc3n(CCC)c(C)c(C)n23)n(C)c1=O | -1 | 11 | -9 | 0 | · | ·
Cc1nc2c(C(=O)NCc3ccccc3Cl)cnn2c(C)c1Cc1cccc(Cl)c1 | 5.3* | 2 | -1 | 0 | -1 | -3
SMILES | GPR151 activ | TEAD-YAP inh | MITF primary | FBW7 act | GPR151 confirm | GPR119 counter
COc1cc(CNc2ncn[nH]2)ccc1OCc1cccc(C)c1 | 5.1* | -29 | -11 | 0 | -1 | -6
Cc1ccc(-n2cc(C(=O)NCCN3CCOCC3)c3ccccc3c2=O)cc1C | 0 | 9 | 8 | 0 | · | ·
CSc1ccc(S(=O)(=O)N(CC(=O)O)c2ccc(C)cc2)cc1 | 5.8* | 6 | 19 | 1 | -1 | -11
Cc1cc(NCc2ccccc2)nc(-c2ccc(N3CCN(C)CC3)cc2)n1 | 14* | 7 | 14 | 0 | -1 | -6
COc1cc(CO)cc(Cl)c1OCc1ccccc1C#N | 6.7* | 1 | 3 | 0 | 0 | -7
CCOc1ccc(NC(=O)Nc2nnc(CSCc3ccccc3)s2)cc1 | 7.0* | 12 | 5 | 0 | 1 | 12
O=C(CNC(=O)c1c[nH]c2ccccc12)NCCC1=CCCCC1 | 0 | 7 | 9 | 0 | · | ·
CC(Sc1nc(-c2ccco2)nc2c1c(=O)n(C)c(=O)n2C)C(=O)O (centres undefined) | 9.6* | 6 | 10 | 0 | 0 | 12
COC(=O)c1cc2c(cc1NC(=O)NCc1noc3ccccc13)OCO2 | 9.2* | 11 | 9 | 0 | 1 | -3
CCCCNC(=O)/C(=C/c1ccccc1)NC(=O)/C=C/c1ccco1 | 17* | 0 | -9 | 0 | -1 | -8
C=CCNC(=O)c1ccccc1I | 0 | 0 | -13 | 0 | · | ·
S=c1nc2c(n[nH]1)c1ccccc1n2CCc1ccccc1 | 6.5* | 4 | 7 | 0 | 2 | 7
Nn1c(SCc2cc(=O)n3c(n2)sc2ccccc23)nnc1C1CC1 | 1 | -4 | 21 | 0 | · | ·
CC(=O)Nc1ccc(Nc2ncnc3nc(N4CCc5ccccc5C4)[nH]c23)cc1 | -2 | -6 | 7 | 1 | · | ·
CC1CCC(C(C)C)C(OC(=O)CSc2cccc[n+]2[O-])C1 (centres undefined) | 4.9* | -13 | -10 | 0 | -1 | -5
Fc1ccccc1N1CCN(CC2CC3C=CC2C3)CC1 (centres undefined) | 1 | -9 | 30 | 0 | · | ·
COc1cccc(C(=O)/C=C(\C)Nc2ccc(F)cc2F)c1 | 3 | -6 | 18 | 0 | · | ·
CCOc1ccc(C(=O)Nc2ccccc2N2CCCC2)cc1 | -1 | -14 | -1 | 0 | · | ·
CC(C)N(CCNC(=O)c1csc(-c2cccs2)n1)C(C)C | 0 | 0 | 0 | 0 | · | ·
O=C(CN1C(=O)c2ccccc2C1=O)Nc1ccccc1N1CCOCC1 | 0 | 7 | 13 | 0 | · | ·
COc1ccc(Cl)cc1C(=O)NNC(=O)c1ccc(=O)[nH]c1 | 1 | -7 | 7 | 0 | · | ·
COCCOC(=O)C1=C(N)Oc2c(oc(CO)cc2=O)C1c1c(F)cccc1Cl (centres undefined) | 5.7* | 13 | -15 | 0 | 0 | 9
